High-throughput results as filed in PubChem BioAssay.
Pf Dd2 growth: Plasmodium falciparum Dd2 growth inhibition | P. falciparum Dd2 growth, SYBR Green, 72 h | Potency, µM (titrated, usually from 28.9 µM), for inactives: at the top dose activity, negative = inhibition, actives largely listed as inhibitors | actives 4.3% (n = 120,000) | AID 1347417; active = well fitted inhibition curve with a large enough effect;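 note: plate controls were DMSO vehicle for no effect and reference drug for full effect; nearly all actives have a fitted effect of over 65% in size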
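Infected erythrocytes (Dd2, 0.3% parasitemia, 2.5% hematocrit final) are added to compound in RPMI-1640/Albumax II medium, grown 72 h at 37C in low oxygen, then lysed with saponin/Triton-X containing SYBR Green and read by fluorescence.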
* marks the source's active call; other numbers are inactive results; i = inactive; [ ] = remark or other dose. The sample as a whole holds a higher share of hits than the screen did. Potency is the fitted concentration of half-maximal effect.

SMILES	Pf Dd2 growth
CCC(=O)N1CCC2(CCC2OC)CC1 (stereo not given)	-20%
CC(C)c1nnc(NC(=O)Cn2nc3c(cc2=O)CCCCC3)s1	-10%
O=S(=O)(c1cc(F)cc(F)c1)N1CCCC(Cn2c(C3CC3)nc3cccnc32)C1 (stereo not given)	i
Cc1nc(CN2CC3(CCN(C)C3)c3cc(C(=O)NCc4cccs4)ccc32)cs1 (stereo not given)	-3%[44.1 µM]
O=C1NCCCCCCN(Cc2ccncc2)[C@@H]2CN(S(=O)(=O)c3ccc4c(c3)CCC4)CC[C@H]12	2.8µM*
O=C(NC1CCCCCC1)C1CCN(C(=O)c2ncn3c2COC(c2ccc(Cl)cc2)C3)CC1 (stereo not given)	i
COc1cc(-c2nc(CN3CCSCC3)c(C)o2)ccc1F	-13%
Cc1cc(=O)n(CC(=O)NC(C)CCc2ccccc2)c(N2CCOCC2)n1 (stereo not given)	i
COc1ccc(CNC(=O)Cn2c(=O)oc3cc(S(=O)(=O)N4CCCC4)ccc32)cc1	-1%
COCCNc1cc(-c2cc(C(F)(F)F)ccn2)c2cc[nH]c2n1	10µM*
CC(c1ccon1)N(C)Cc1cn(-c2ccccc2)nn1 (stereo not given)	-14%
CCc1ccc(-c2cn3c(n2)sc2cc(C(=O)NC4CCCCC4)ccc23)cc1	i
O=C1CC(c2noc(-c3nccc4ccccc34)n2)CN1C1CCCCC1 (stereo not given)	i
COc1ccc(Cl)cc1NC(=O)CCC1CCCN(C(=O)CN2CCOC2=O)C1 (stereo not given)	1%
CCn1cc2nc(SCc3ccccc3)n(Cc3ccc(C)cc3)c(=O)c2n1	1%
COCCn1c(=O)c2c(n1Cc1ccccc1)CN(Cc1ccc(C(C)C)cc1)CC2	-10%[44.1 µM]
COc1ccc(C(CNC(=O)c2oc3ccccc3c2C)N2CCCCC2)cc1 (stereo not given)	24%
CCNC(=O)N1CCc2cc(OC)c(OC)cc2C1CNC(=O)C1CC1 (stereo not given)	-5%
CCc1ccccc1NC(=O)c1ccc2c(c1)c(C)c(C)n2Cc1ccccc1	11µM*
CCOc1ccccc1NC(=O)Cn1cccc1-c1nc(-c2ccc(F)cc2)no1	10µM*
O=C(N[C@H]1C[C@@H]2C(=O)N[C@H]3CCN(C(=O)C4CCCC4)[C@@H]3C(=O)N2C1)c1cccs1	-10%[44.1 µM]
CN(C)Cc1cn(C[C@H]2C[C@@H](NC(=O)c3nc4ccccc4s3)[C@H](O)[C@@H]2O)nn1	0%
CC1=C(C(=O)OC(C)(C)C)C(c2ccccc2)N2C(CC(=O)N3CCCC3)=CSC2=N1 (stereo not given)	-17%
COc1ccc2c(c1)CCc1c(C(=O)Nc3cnn(Cc4ccc(Cl)cc4Cl)c3)noc1-2	7.9µM*
Cc1ccc(C2Cn3nnc(-c4nc(-c5ccccc5)no4)c3CO2)c(C)c1 (stereo not given)	-20%
SMILES	Pf Dd2 growth
CCC(=O)N1CCc2cc(Br)cc(S(=O)(=O)CCC(=O)Nc3cccc(CC)c3)c21	i
Cc1cc(C)cc(-n2c(SCC(=O)Nc3nnc(C)s3)nc3c([nH]c4ccccc43)c2=O)c1	7%
Cc1ccc(CN2CC[C@@](C)(O)[C@H](N3CCCC3)C2)o1	9%[5.79 µM]
COc1cccc(N2C(=O)N(Cc3ccc(C#N)cc3)c3ccccc3S2(=O)=O)c1	-16%
COc1cccc(-c2cc(C3CCN(C(=O)c4ccccc4Br)CC3)[nH]n2)c1	-14%
CCN(CC)C(=O)C[C@@H]1CCNC[C@@H]1Cc1cc(-c2ccccn2)on1	-17%[44.1 µM]
CS(=O)(=O)N(C1CC1)C1CCOC2(CCN(C(=O)c3ccccc3F)CC2)C1 (stereo not given)	-24%
Cc1oc(-c2cccc(Cl)c2)nc1CN1CCC(C(=O)NCCCN2CCN(c3ccccc3F)CC2)CC1	-29%
CC(O)c1cc2n(n1)CCCN(C(=O)c1n[nH]c3c1COCC3)C2 (stereo not given)	-10%
Cc1ccc(NC(=O)N(C)CC2CCOCC2)cc1F	-23%
Cc1nc(-c2cccc(S(=O)(=O)N3CCC(C(=O)NCc4ccccc4Cl)CC3)c2)no1	25%
COC(=O)[C@@H](Cc1c[nH]c2ccccc12)NC(=O)[C@H]1CNCCN1S(=O)(=O)c1ccccc1	i
Cn1cc(C2CCN(C(=O)c3c(Cl)cc(Cl)cc3Cl)CC2)c2ccccc21	8.9µM*
COc1ccc(OCCn2cc(C(=O)c3ccco3)c3ccccc32)cc1	1µM*
Cc1cccc(OCC2(CNC(=O)c3cnccn3)C[C@@H](O)[C@@H](O)C2)n1 (stereo not given in full)	-20%[44.1 µM]
Cc1ccccc1-c1nn(-c2ccc(F)cc2F)cc1CN1CCCC1CCO (stereo not given)	7.9µM*
CC(=O)N1CCc2c(sc3c2c(=O)n(-c2cccc(Cl)c2C)c(=O)n3Cc2ccccc2C)C1	8.9µM*
O=C(Nc1nc2n(n1)C(c1ccccc1)C=C(c1ccccc1)N2)c1ccc(Cl)c([N+](=O)[O-])c1 (stereo not given)	8.9µM*
O=C1CC2(CCN(C(=O)C3(c4ccc(F)cc4)CCOCC3)C2)C(=O)N1 (stereo not given)	-21%
O=C(Nc1ccc(OC(F)(F)F)cc1)C1CCCN(S(=O)(=O)c2cccc3nonc23)C1 (stereo not given)	50%
CC(=O)N1CC[C@H](c2nc3ccc(F)cc3[nH]2)C1	-6%[44.1 µM]
Clc1cccc(-c2ccc(CNc3ncncn3)o2)c1	-14%
Clc1ccc(CCNc2nc3ccccc3c3nc(-c4ccccc4)nn23)cc1	6%
COc1ccc(CN[C@@H]2C=C[C@@H](c3c(C)nn(-c4ccccc4)c3C)C2)cc1	6.3µM*
CC(C)Oc1ccc2c(NC(=O)c3cocn3)nn(CC(F)(F)F)c2c1	-16%
SMILES	Pf Dd2 growth
CN1CCN(c2cc(=O)c3ccnc(-c4ccc(Cl)cc4)c3o2)CC1	i
O=C(Cn1cccc1-c1nc(-c2ccccc2)no1)NC1CCCCC1	-26%
Cc1noc(-c2ccn3c(CNC(=O)c4ccc(C)c(F)c4)nnc3c2)n1	i
O=C1NC2(CCN(Cc3ccsc3)CC2)COc2ccccc21	3.2µM*
COc1ccc(N2CCN(CCCNC(=O)Nc3ccccc3)CC2)cc1	i
COc1ccc(CNC(=O)CC[C@]23CC[C@](C)(O)C[C@H]2C(C)(C)C[C@@H]3NC(=O)c2cccs2)cc1	i
O=C1CCCCC(C(=O)N2CCc3ccccc3C2)N1 (stereo not given)	-8%
COC(=O)CNC(=O)c1nc(-c2ccccc2OC)c2cnccn12	10%
Cc1cnc(CCNC(=O)NC(C)C)n1C1CC1	-17%
CCOCC(=O)N1CCC(N2CC(OCC3CC3)C23CCCCC3)CC1 (stereo not given)	5µM*
COc1ccc(-c2ccc3c(c2)C(=O)N2CC[C@H](NC(=O)COCC(=O)O)[C@H]2C(=O)N3)cc1	7%
O=C(C1CCCC1)N1CC2(CCCN2C2COC2)Cc2ccccc21 (stereo not given)	8.9µM*
Cc1ccc(Cn2c(C3CCN(C(=O)c4cccc(C)c4)CC3)n[nH]c2=O)cc1	-28%
O=C1Nc2ccc(-c3ccccc3F)cc2C(=O)N2CCN(C(=O)C3CCNCC3)C[C@H]12	-4%[44.1 µM]
NCC1(N2CCCC2)CCCCC1	10%[76.6 µM]
O=C1CCC2(CCN(c3ncc(F)cn3)CC2)CN1CC1CCCO1 (stereo not given)	-9%
O=C1CCN(C(=O)C2CCN(C(=O)c3ccco3)CC2)CCCCCCN1	21%
COc1ccc(-c2csc(=Nc3ccccc3)n2CCO)cc1F	i
Cc1nnc(CN(C)Cc2ccccc2OCC(O)CN2CCSCC2)o1 (stereo not given)	-22%
COc1ccc(CC(=O)NCC(c2ccc(Cl)cc2)N2CCOCC2)cc1 (stereo not given)	49%[0.594 µM]
COc1ccc2nc(C[C@@H]3C[C@@H](C(C)C)[C@H](CNC(=O)CCC(=O)O)C=C3C)[nH]c2c1	-23%[44.1 µM]
